A selection: hits, their analogues and other compounds. The true share with any hit is near 1.6%.
KCNQ2 pot: KCNQ2 (rat) channel potentiation; CHO-K1 KCNQ2, FluxOR thallium flux fluorescence; stronger effect = higher value; B-score at 10 µM; 310,000 tested, 0.54% active; AID 2239;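 active = fluorescence ratio B-score at least 3 SD of library B-scores, with initial fluorescence B-score within 3 of them, cut at about 5.3 in these data; same plate scores as AID 2156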;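 also: B-score of peak minus minimum over baseline fluorescence ratio after K+ and Tl+ stimulus; positive B-score means potentiation of KCNQ2 with more thallium influx and brighter signal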
KCNQ2 inh: blocks the rat KCNQ2 potassium channel; O88943; CHO-K1 KCNQ2, FluxOR thallium flux, 20 min; stronger effect = lower value; B-score at 10 µM; 310,000 tested, 1.1% active;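 active = fluorescence ratio B-score at most minus 3 library SDs, with starting brightness B-score within 2 library SDs, cut at about -5.5 in these data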
Kir21 conf inh: confirmation of mouse Kir2.1 potassium channel inhibitors; Kir2.1-expressing cells, FluxOR thallium flux fluorescence; stronger effect = lower value; Tl flux remaining, % of negative control (stronger effect = lower value), % at 10 µM; 2,300 tested, 41% active; shares compounds with KCNQ2 pot;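 active = Primary-screen hit whose thallium flux fell at least 3 control SD below untreated wells in both duplicates, with normal baseline fluorescence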
Target sequence (P35561 whole entry, looked up): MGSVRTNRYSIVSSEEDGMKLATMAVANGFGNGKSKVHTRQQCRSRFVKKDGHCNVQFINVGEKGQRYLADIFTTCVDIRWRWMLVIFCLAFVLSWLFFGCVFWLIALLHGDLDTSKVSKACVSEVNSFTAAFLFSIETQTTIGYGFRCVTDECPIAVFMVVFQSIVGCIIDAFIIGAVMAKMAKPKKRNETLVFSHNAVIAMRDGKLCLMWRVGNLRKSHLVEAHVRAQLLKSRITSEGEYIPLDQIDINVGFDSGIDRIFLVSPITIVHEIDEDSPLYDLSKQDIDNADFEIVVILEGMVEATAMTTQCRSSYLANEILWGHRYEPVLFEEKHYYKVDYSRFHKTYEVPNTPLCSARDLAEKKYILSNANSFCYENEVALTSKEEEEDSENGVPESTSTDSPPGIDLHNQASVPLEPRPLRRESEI
HEK293 Tl flux: alters thallium flux in parental HEK293 cells, Kir2.1 counter-screen; shares compounds with KCNQ2 pot; FluxOR thallium flux fluorescence; 0% = unstimulated blank wells; FluxOR signal as % of negative control (100 = no effect), % at 10 µM; 2,300 tested, 19% active;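 active = dye signal at least 3 control SD above or below untreated wells in both duplicates, raw fluorescence within 3, either direction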;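 also: percent is based on the flux ratio of peak minus minimum fluorescence over baseline F0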
CHO-K1 ctr: alters thallium flux in parental CHO-K1 cells, KCNQ2 counter-screen; shares compounds with KCNQ2 pot; FluxOR thallium flux fluorescence; zero = vehicle mean+3SD, 100% = vehicle-minus-blank window; activity increase over 3SD of controls, % at 10 µM; 1,200 tested, 43% active; AID 2282;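 active = signal rise of at least 3 SD above the untreated control mean, in both duplicate wells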;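 also: counter screen of KCNQ2 potentiator hits so any rise reflects channel-independent effects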
KCNQ1 pot spec: tests whether KCNQ2 potentiators also act on human KCNQ1; shares compounds with KCNQ2 pot; CHO KCNQ1 stable, FluxOR thallium flux fluorescence; beyond 3SD, as % of vehicle-control signal; activation over 3SD threshold, % at 10 µM; 1,200 tested, 28% active; AID 2283;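 active = fluorescence ratio rise of at least 3 SD of vehicle wells above their mean, in both replicate wells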
KCNQ2 pot conf: rat KCNQ2 channel potentiator confirmation; shares compounds with KCNQ2 pot; CHO-KCNQ2 cells, FluxOR thallium flux fluorescence; potentiation, less the hit threshold, % at 10 µM; 1,200 tested, 68% active; AID 2287;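 active = fluorescence ratio rising 3 SD or more over the vehicle control mean in both replicates, plus primary screen hit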;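 also: peak minus minimum thallium fluorescence divided by baseline after K/Tl stimulus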
Kir21 spec: mouse Kir2.1 off-target activity of KCNQ2 potentiators | activity over 3SD threshold, % at 10 µM | HEK293 Kir2.1, FluxOR thallium flux fluorescence | 1,200 tested, 2% active | AID 2345 | shares compounds with KCNQ2 pot;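 active = fluorescence ratio rise of at least 3 SD above the vehicle-control mean, seen in both replicates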
KCNQ2 W236L pot: rat KCNQ2 W236L mutant potentiation by KCNQ2 potentiators. shares compounds with KCNQ2 pot. CHO KCNQ2-W236L, automated patch clamp current. current increase over 3SD of negative controls (%), stronger effect = higher value, % at 25 µM. 940 tested, 10% active. AID 2558;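 active = current increase at least 3 SD of the untreated controls above them in both duplicate recordings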
A number is an active result; - = inactive; . = no result shown.

SMILES	KCNQ2 pot	KCNQ2 inh	Kir21 conf inh	HEK293 Tl flux	others
COc1cc(OC)cc(C(C(=O)NC2CCCCC2)N(C(=O)c2ccno2)c2ccccc2)c1 (configuration not stated)	-	-	.	.
CC(C)NC(=O)COc1nncc2ccccc12	.	-	.	.
Cc1ccc(OCC(O)CNCc2ccc(F)cc2)cc1 (configuration not stated)	-	-	27.0%	-
CCOc1ccc2nc(C)cc(Nc3ccc4c(c3)OCCO4)c2c1	.	-	.	.
CN(C(=O)C1CCCO1)c1nnc(-c2ccccn2)s1 (configuration not stated)	-	-	.	.
OC(CNCC1CCCO1)Cn1c2ccccc2c2ccccc21 (configuration not stated)	.	-	.	.
Cc1ccc(O)c(Nc2ncnc3ccc([N+](=O)[O-])cc23)c1	-	-	.	.
COc1ccc(C(=O)CN2C(=O)c3ccccc3S2(=O)=O)cc1Br	.	-	.	.
Cc1cc2c(cc1S(=O)(=O)N(C)c1ccccc1)n(C)c(=O)n2C	-	-	.	.
OC(COCc1ccccc1)CN1CCc2ccccc2C1 (configuration not stated)	-	-	.	.
CC(C)(C)C(=O)Nc1cccc(OC(F)(F)C(F)Cl)c1 (configuration not stated)	5.83	-	-	-	CHO-K1 ctr=-;KCNQ1 pot spec=11.2;KCNQ2 pot conf=29.9;Kir21 spec=-;KCNQ2 W236L pot=-
O=C(COC(=O)C1CC(=O)N(Cc2ccco2)C1)c1ccc(OC(=O)c2ccccc2)cc1 (configuration not stated)	-	-	-	-
COc1ccc(Cl)cc1NC(=O)NC(C)C	.	-	.	.
Cc1ccc(NC(=O)C2C3/C=C\CCCCC32)cc1 (configuration not stated)	-	-	.	.
CCOC(=O)Cn1c(=N)n(Cc2ccccc2)c2ccccc21	-	-	.	.
O=C(Cc1cccc(C(F)(F)F)c1)Nc1ccccc1N1CCCC1	11.2	-	-	-	CHO-K1 ctr=-;KCNQ1 pot spec=-;KCNQ2 pot conf=59.9;Kir21 spec=-;KCNQ2 W236L pot=-
Cc1cc(Cl)ccc1NC(=S)N1CCN(Cc2ccc3c(c2)OCO3)CC1	.	-	.	.
CCN(Cc1ccccc1)C(=O)CN1C(=O)c2ccccc2C1=O	.	-	.	.
CCc1ccc(C(=O)CSC2=C(C#N)C(c3ccco3)C(C(C)=O)=C(C)N2)cc1 (configuration not stated)	9.8	-	-	-	CHO-K1 ctr=113;KCNQ1 pot spec=-;KCNQ2 pot conf=-;Kir21 spec=-
C/C(=N\NC(=O)c1c[nH]c2ccccc12)c1ccccn1	.	-	.	.
COc1ccc(C(C)NC(=S)NCc2ccc(F)cc2)cc1 (configuration not stated)	-	-	.	.
CCN(CC(=O)Nc1ccccc1C(F)(F)F)C(=O)c1cc(-c2cccs2)nn1-c1ccccc1	.	-	.	.
Cn1c(NCc2ccc(Cl)cc2)nc2ccccc21	.	-	25%	-
O=C(N/N=C/c1ccc([N+](=O)[O-])cc1)c1cccs1	.	-	.	.
COc1ccc(C(=O)NCc2nnc(SCC(=O)Nc3cc(C)on3)o2)cc1OC	.	-	.	.
SMILES	KCNQ2 pot	KCNQ2 inh	Kir21 conf inh	HEK293 Tl flux	others
COCCN=C1N[C@@H](c2ccc(Br)cc2)C(C(=O)OC)=C(C)N1Cc1ccccc1	.	-	32.0%	74.0%
O=C(COc1cccc(-n2cnnn2)c1)NC1CCCCC1	-	-	.	.
C=CCN(CC=C)C(=S)NC(=O)c1ccc(OC)c(Br)c1	7.2	-	-	336%	CHO-K1 ctr=1.9;KCNQ1 pot spec=20;KCNQ2 pot conf=20;Kir21 spec=-;KCNQ2 W236L pot=-
CC(=O)Nc1ccc(NC(=O)c2ccccc2N(C)S(=O)(=O)c2ccccc2)cc1	.	-	.	.
CC1SCC(=NOCc2ccccc2)CS1 (configuration not stated)	.	-	.	.
S=c1[nH]c(-c2ccccc2)cs1	11.2	-	-	147.0%	CHO-K1 ctr=9.5;KCNQ1 pot spec=-;KCNQ2 pot conf=65.7;Kir21 spec=-;KCNQ2 W236L pot=-
O=S(=O)(/N=C/c1c(O)ccc2ccccc12)c1cccs1	5.76	-	-	-	CHO-K1 ctr=-;KCNQ1 pot spec=-;KCNQ2 pot conf=-;Kir21 spec=-
CCN1CCc2c(C#N)c(NCc3ccccc3)nc(N(CC)CC)c2C1	9.1	-	-	-	CHO-K1 ctr=-;KCNQ1 pot spec=-;KCNQ2 pot conf=31;Kir21 spec=-;KCNQ2 W236L pot=-
Cc1cc(C)nc(SC2CCCCC2NS(=O)(=O)c2ccccc2)n1 (configuration not stated)	-	-	.	.
Cc1ccc(C)c(NC(=O)CSc2nc3nc(-c4cccs4)cc(C(F)(F)F)c3c(=O)[nH]2)c1	6.38	-	-	-	CHO-K1 ctr=-;KCNQ1 pot spec=33.8;KCNQ2 pot conf=-;Kir21 spec=-
Nc1c(-c2ccccc2)c(CSc2nc3ccccc3[nH]2)nn1-c1ccc(Cl)cc1	.	-	.	.
Cc1ccc(C(=O)CSC2=C(C#N)C(c3ccco3)C3=C(CCCC3=O)N2)cc1 (configuration not stated)	6.6	-	-	-	CHO-K1 ctr=0.0;KCNQ1 pot spec=5.9;KCNQ2 pot conf=-;Kir21 spec=-
C=CCNCCCCOc1c(Cl)cc(C)cc1Br	-	-	35%	-
CC(C)(CO)NCc1ccccc1OCC(=O)Nc1ccccc1	.	-	.	.
CNC(=O)c1nnsc1S(=O)(=O)c1ccc(Cl)cc1	-	-7.1	-	-
CC(C)CNC(=S)NC(=O)c1ccc([N+](=O)[O-])cc1	-	-	.	.
Cc1ccc(CC(CC(=O)O)C(=O)NCc2ccccc2)cc1 (configuration not stated)	.	-	.	.
O=C(COc1ccc2ccccc2c1Br)N1CCCC1	-	-	.	.
CN1CCc2c(sc(/N=C/c3cc(C(C)(C)C)ccc3O)c2C#N)C1	11.1	-	-	-	CHO-K1 ctr=-;KCNQ1 pot spec=-;KCNQ2 pot conf=-;Kir21 spec=-
CCCCNC(=S)NC(=O)c1ccc([N+](=O)[O-])cc1	8.79	-	-	188.0%	CHO-K1 ctr=2.5;KCNQ1 pot spec=14.1;KCNQ2 pot conf=10.3;Kir21 spec=-;KCNQ2 W236L pot=-
O=C(CSc1nnc(-c2ccco2)n1Cc1ccccc1)c1ccccc1	.	-	.	.
COc1ccc(C(=O)C2CCCN(Cc3cnc(N4CCOCC4)s3)C2)cc1F (configuration not stated)	-	-	.	.
CCc1ccc(NC(=O)C2CCCCC2C(=O)O)cc1 (configuration not stated)	-	-	.	.
O=C(Nc1ccncc1)c1cc(-c2cccc(Br)c2)nc2ccccc12	-	-	.	.
Cc1ccc(C(C)C)c(OCC(O)CN2CCc3ccccc3C2)c1 (configuration not stated)	.	-	63%	-

Bioassay records as filed in PubChem.
